This is part of a sample that, as a whole, favours compounds with a hit. Of some 83,000 tested, about 20% had one in any assay.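 96-well plates, one dose, 48 hours. Percent growth reported; active if below 10.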 The source made the active and inactive calls.
Each compound was assayed on NCI-H460 lung (assay: NCI-60 one-dose screen, 48 h (100 = growth as untreated, 0 = no growth, -100 = all killed)). Settings: 10 µM unless noted.
For `C=CCn1c(SCC(=O)Nc2ccc(C(=O)/C=C/c3ccc(OC)cc3)cc2)nnc1-c1ccccc1`, the growth was 103% (inactive).
In the case of `COc1cc2ncnc(Nc3ccc(F)c(Cl)c3)c2cc1OCC(=O)N1CCN(c2ccc(F)cc2)CC1`, the growth is reported as 101% (inactive).
`Cc1ccc2nc(Cl)c(Cn3nnnc3SCc3ccccc3)cc2c1` was tested, and the growth was 98.4% (inactive).
For `CN1CCN(CCOc2ccc(-c3cnc4c(-c5ccc(C(F)(F)F)cc5)cnn4c3)cc2)CC1`, the growth was -50.3% (active).
For `C/C(C=O)=C\c1ccc2c(c1)OCO2`, the growth was 118% (inactive).
For `Cc1ccc(O)c(NC(=O)c2ccc(CNc3ccnc(C(F)(F)F)c3)cc2)c1`, the growth was 18.8% (inactive).
For `O=C1/C(=C/c2ccc(C(F)(F)F)cc2)COc2ccc(O)c(O)c21`, the growth was 25.8% (inactive).
For `O=C(N/N=C/c1ccc(O)cc1O)c1ccc(Nc2ccnc(C(F)(F)F)c2)cc1`, the growth was 24.6% (inactive).
For `O=c1[nH]c(-c2ccc(Cl)cc2)cn1-c1ccc(-n2cc(-c3ccc(Cl)cc3)[nH]c2=O)cc1`, the growth was 115% (inactive).
`CC1O[C@@H]2C[C@@](O)([C@H]1O)n1c3ccccc3c3c4c(c5c6ccccc6n2c5c31)C(=O)NC4=O` (some centres not stated) was tested, and the growth was 11.3% (inactive).
With `COC1=CC(c2ccc[nH]2)=N/C1=C\c1[nH]c(C)c(CC(=O)OCc2ccccc2)c1C` the growth was 7.86% (active).
With `NC(=O)c1ccc(NC(=O)c2oc3ccccc3c2-c2cnn(-c3ccccc3)c2)cc1` the growth was 5.78% [50 µM] (active).
In the case of `CCOC(=O)N1CCN(S(=O)(=O)c2oc(-c3ccc(Cl)cc3)nc2C#N)CC1`, the growth is reported as 103% (inactive).
`Cc1nn(-c2ccccc2)c(N2CCCCC2)c1/C=N/NC(=O)Cn1c(=O)sc2ccccc21` was tested, and the growth was 81.5% (inactive).
With `CN(C)c1ccc(C(=NO)c2ccc(N(C)C)cc2)cc1` the growth was 7.18% (active).
With `Clc1ccc(-c2nc(-c3c[nH]c4ncccc34)cs2)cc1` the growth was 72.5% [100 µM] (inactive).
`COc1ccc(C(c2cc(OC)c(OC)c(OC)c2)N2CCCC2)cc1` (configuration not stated) was tested, and the growth was 84.3% (inactive).
For `COc1cccc(C(=O)OCC(O)C(=O)NC23CC4CC(CC(C4)C2)C3)c1` (configuration not stated), the growth was 101% (inactive).
In the case of `C=CC(=O)N1CCN(c2ccc3cccc(NC(=O)c4cnc(C)cn4)c3n2)CC1`, the growth is reported as 34.7% (inactive).
For `CCOC(=O)c1c(C)c2c(n1C)CSc1cc(S(=O)(=O)c3ccccc3)c(=O)[nH]c1-2`, the growth was 9.02% [100 µM] (active).
`CCCCCCCCNc1cc2c3c(c1)CCCN3CCC2` was tested, and the growth was 16.9% (inactive).
In the case of `COc1ccc(OC)c(-c2cn3nc(-c4c[nH]c5ccc(Br)cc45)sc3n2)c1`, the growth is reported as -32.4% (active).
For `CS(=O)(=O)Nc1cc(-c2ccc3ncnc(Nc4ccc5c(cnn5Cc5cccnc5)c4)c3c2)cnc1Cl`, the growth was 79.8% (inactive).
`C=CCN=C(N)SCCCCCCSC(N)=NCC=C` was tested, and the growth was 102% (inactive).
In the case of `COc1ccc2[nH]cc(-c3nc(-c4cn(C)c5ccncc45)cs3)c2c1`, the growth is reported as -51% (active).
In the case of `COc1cccc(NC(=O)c2cccc(C3CCc4c(cc(OC)c(OC)c4OC)O3)c2)c1` (configuration not stated), the growth is reported as 84% (inactive).
With `Cn1c(O)c(C(/C=C/c2ccccc2)=Nc2ccccc2N)c(=O)n(C)c1=O` the growth was 104% (inactive).
`CC1=C(C(=O)n2c3ccccc3c3ccccc32)C(c2cccc([N+](=O)[O-])c2)C(C(=O)n2c3ccccc3c3ccccc32)=C(C)N1` was tested, and the growth was 102% (inactive).
In the case of `O=C(O)c1cn(C2CC2)c2cc(N3CCN(C(=O)N/N=C/c4ccccc4)CC3)c(F)cc2c1=O`, the growth is reported as 109% (inactive).
`CC1(C)CCC(S(=O)(=O)c2ccc3c(c2)/C(=N\O)c2cc(S(=O)(=O)N4CCN(c5ccc(F)cc5O)CC4)ccc2-3)CC1` was tested, and the growth was -78% (active).
In the case of `Cc1ccc(C)n1/C=C/n1c(C)ccc1C`, the growth is reported as 110% (inactive).
With `CCOC(=O)C(=Cc1cccc(C#N)c1)C(=O)OCC` the growth was 95.9% (inactive).
With `COc1cc(-c2nc(NC(C)=O)sc2-c2ccnc(NCCNS(=O)(=O)c3ccccc3)n2)ccc1Cl` the growth was 11.8% (inactive).
With `C/C(=N\Nc1nc(C)cs1)c1cc2ccccc2o1` the growth was 95.6% (inactive).
`COc1ccccc1-n1c(-c2cc(O)ccc2C)cn2c3c(=O)[nH]c(=O)n(C)c3nc12` was tested, and the growth was 91.6% (inactive).
In the case of `COc1ccc(C2=C/C(=C\c3ccc(Cl)cc3)C(=O)N2/N=C/c2ccc(Cl)cc2)cc1`, the growth is reported as 106% (inactive).
In the case of `CC(O)c1ncc(/C=C2\SC(=S)N(Cc3ccccc3)C2=O)s1` (configuration not stated), the growth is reported as 104% (inactive).

These compounds were tested on HOP-92 NSCLC in the same assay as above. Settings: 10 µM unless noted.
For `C=CCn1c(SCC(=O)Nc2ccc(C(=O)/C=C/c3ccc(OC)cc3)cc2)nnc1-c1ccccc1`, the growth was 86% (inactive).
In the case of `COc1cc2ncnc(Nc3ccc(F)c(Cl)c3)c2cc1OCC(=O)N1CCN(c2ccc(F)cc2)CC1`, the growth is reported as 87.9% (inactive).
With `Cc1ccc2nc(Cl)c(Cn3nnnc3SCc3ccccc3)cc2c1` the growth was 70.6% (inactive).
With `CN1CCN(CCOc2ccc(-c3cnc4c(-c5ccc(C(F)(F)F)cc5)cnn4c3)cc2)CC1` the growth was 40.4% (inactive).
For `C/C(C=O)=C\c1ccc2c(c1)OCO2`, the growth was 104% (inactive).
For `Cc1ccc(O)c(NC(=O)c2ccc(CNc3ccnc(C(F)(F)F)c3)cc2)c1`, the growth was 92.1% (inactive).
With `O=C1/C(=C/c2ccc(C(F)(F)F)cc2)COc2ccc(O)c(O)c21` the growth was -13.7% (active).
In the case of `O=C(N/N=C/c1ccc(O)cc1O)c1ccc(Nc2ccnc(C(F)(F)F)c2)cc1`, the growth is reported as 40.9% (inactive).
In the case of `O=c1[nH]c(-c2ccc(Cl)cc2)cn1-c1ccc(-n2cc(-c3ccc(Cl)cc3)[nH]c2=O)cc1`, the growth is reported as 99.1% (inactive).
In the case of `CC1O[C@@H]2C[C@@](O)([C@H]1O)n1c3ccccc3c3c4c(c5c6ccccc6n2c5c31)C(=O)NC4=O` (some centres not stated), the growth is reported as 121% (inactive).
For `COC1=CC(c2ccc[nH]2)=N/C1=C\c1[nH]c(C)c(CC(=O)OCc2ccccc2)c1C`, the growth was -16.8% (active).
In the case of `NC(=O)c1ccc(NC(=O)c2oc3ccccc3c2-c2cnn(-c3ccccc3)c2)cc1`, the growth is reported as -27.3% [50 µM] (active).
In the case of `CCOC(=O)N1CCN(S(=O)(=O)c2oc(-c3ccc(Cl)cc3)nc2C#N)CC1`, the growth is reported as 97.6% (inactive).
`Cc1nn(-c2ccccc2)c(N2CCCCC2)c1/C=N/NC(=O)Cn1c(=O)sc2ccccc21` was tested, and the growth was 65.6% (inactive).
For `CN(C)c1ccc(C(=NO)c2ccc(N(C)C)cc2)cc1`, the growth was 37.8% (inactive).
For `Clc1ccc(-c2nc(-c3c[nH]c4ncccc34)cs2)cc1`, the growth was -42.4% [100 µM] (active).
For `COc1ccc(C(c2cc(OC)c(OC)c(OC)c2)N2CCCC2)cc1` (configuration not stated), the growth was 85.5% (inactive).
In the case of `COc1cccc(C(=O)OCC(O)C(=O)NC23CC4CC(CC(C4)C2)C3)c1` (configuration not stated), the growth is reported as 91.7% (inactive).
`CCOC(=O)c1c(C)c2c(n1C)CSc1cc(S(=O)(=O)c3ccccc3)c(=O)[nH]c1-2` was tested, and the growth was 8.76% [100 µM] (active).
For `COc1ccc(OC)c(-c2cn3nc(-c4c[nH]c5ccc(Br)cc45)sc3n2)c1`, the growth was 46.5% (inactive).
With `CS(=O)(=O)Nc1cc(-c2ccc3ncnc(Nc4ccc5c(cnn5Cc5cccnc5)c4)c3c2)cnc1Cl` the growth was -10% (active).
With `C=CCN=C(N)SCCCCCCSC(N)=NCC=C` the growth was 63.3% (inactive).
For `COc1cc(C2C3=C(COC3=O)N(CCO)c3cc4c(cc32)OCCO4)cc(OC)c1OC` (configuration not stated), the growth was 26.8% (inactive).
`COc1cccc(NC(=O)c2cccc(C3CCc4c(cc(OC)c(OC)c4OC)O3)c2)c1` (configuration not stated) was tested, and the growth was 26.3% (inactive).
In the case of `Cn1c(O)c(C(/C=C/c2ccccc2)=Nc2ccccc2N)c(=O)n(C)c1=O`, the growth is reported as 82.4% (inactive).
`CC1=C(C(=O)n2c3ccccc3c3ccccc32)C(c2cccc([N+](=O)[O-])c2)C(C(=O)n2c3ccccc3c3ccccc32)=C(C)N1` was tested, and the growth was 93.8% (inactive).
For `O=C(O)c1cn(C2CC2)c2cc(N3CCN(C(=O)N/N=C/c4ccccc4)CC3)c(F)cc2c1=O`, the growth was 89% (inactive).
For `CC1(C)CCC(S(=O)(=O)c2ccc3c(c2)/C(=N\O)c2cc(S(=O)(=O)N4CCN(c5ccc(F)cc5O)CC4)ccc2-3)CC1`, the growth was -50.4% (active).
With `Cc1ccc(C)n1/C=C/n1c(C)ccc1C` the growth was 75% (inactive).
For `CCOC(=O)C(=Cc1cccc(C#N)c1)C(=O)OCC`, the growth was 63.2% (inactive).
For `COc1cc(-c2nc(NC(C)=O)sc2-c2ccnc(NCCNS(=O)(=O)c3ccccc3)n2)ccc1Cl`, the growth was 25.3% (inactive).
With `CCN1CCN(CC(=O)Nc2nc3ccc(NCc4ccc(Br)cc4)cc3s2)CC1` the growth was 40.9% (inactive).
`C/C(=N\Nc1nc(C)cs1)c1cc2ccccc2o1` was tested, and the growth was 87.3% (inactive).
`COc1ccccc1-n1c(-c2cc(O)ccc2C)cn2c3c(=O)[nH]c(=O)n(C)c3nc12` was tested, and the growth was -1.51% (active).
In the case of `CC(O)c1ncc(/C=C2\SC(=S)N(Cc3ccccc3)C2=O)s1` (configuration not stated), the growth is reported as 73.4% (inactive).

From PubChem BioAssay (NCI)
